14 compounds from PubChem BioAssay (NCATS) can be followed below.

Values joined by “and” are separate entries in the source; they are usually repeats but may differ in a detail not shown here. Identical values can stand only once. Inconclusive results are not listed. Unmarked numbers belong to inactive results. Active and inactive are the calls of the source. Calls come from the whole dose curve; as a rule, active = well fitted inhibition curve with a large enough effect; inconclusive = small, poorly fitted or top-dose-only effect; inactive = flat fitted curve, though single readings scatter.
% is set by controls: 0 for no effect and ±100 for the full control effect; potency is the fitted concentration of half-maximal effect.

The test has as its system KB-3-1. Nature of the test: Cytotoxic Profiling of Annotated Libraries Using Quantitative High-Throughput Screening (AID 1296008). Note: nearly all actives have a fitted effect of over 60% in size. The note with it: Five cell lines viability, CellTiter-Glo ATP luminescence, 48-72 h; max response: hits give low values. In a few lines: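 Cytotoxicity was measured as CellTiter-Glo ATP luminescence, read after 10 min at room temperature. Compound treatment of the cells lasted 48 or 72 hr at 37 degrees Celsius in a qHTS format.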
(Cellular ATP, detected with luciferase, serves as a proxy for viable cell number.)
With `C=CCCCCCCCCC(=O)OC`, the max response is 9.89%. The same measure, in the same setting: the same measure for `CC1(C)[C@@H]2CC[C@@]1(C)[C@H](OC(=O)CSC#N)C2`: 3.19%; for `CCOc1ccc(NC(=S)Nc2ccc(OCC)cc2)cc1`: 43.1%. Regarding `CC(O)CN(C)C` (centres undefined), the max response was -6.37%. As for `C[Si](C)(C)O[Si](C)(C)C`, the max response was -5.55%. Same read-out and setting: to `CCN(CC)CCC(=O)N1c2ccccc2Sc2ccc(C(F)(F)F)cc21` belongs 2.13%; to `CCCCC(=O)O[C@H]1CC[C@H]2[C@@H]3CCc4cc(O)ccc4[C@H]3CC[C@]12C`, 0.0537%.

For the compound `CC(C)OC(=O)Nc1ccc2nc(-c3cscn3)[nH]c2c1`, the Potency was 5.8 µM (active). For the compound `COc1cc2c(cc1OC)[C@@H](Cc1cc(OC)c(OC)c(OC)c1)[N+](C)(CCCOC(=O)CC/C=C/CCC(=O)OCCC[N+]1(C)CCc3cc(OC)c(OC)cc3[C@H]1Cc1cc(OC)c(OC)c(OC)c1)CC2` (some centres undefined), the max response was -6.45% and -2.94%. On the same count and under the same terms, the same measure for `Nc1nccs1`: -12.3%; for `O=C(O)c1cc(O)c2c(c1)[C@H]([C@H]1c3cc(C(=O)O)cc(O)c3C(=O)c3c(O[C@@H]4O[C@H](CO)[C@@H](O)[C@H](O)[C@H]4O)cccc31)c1cccc(O[C@@H]3O[C@H](CO)[C@@H](O)[C@H](O)[C@H]3O)c1C2=O`: -13.8%; for `F[Si-2](F)(F)(F)(F)F`: 6.45%. Still for that read-out and setting: to `Cc1nc(NS(=O)(=O)c2ccc(N)cc2)nc(C)c1Br` belongs 9.38%; to `Cc1c(Cl)cccc1Nc1ncccc1C(=O)O`, 2.98%.
